Results reported in PubChem BioAssay AID1159580 (chemical genetic matrix, 2015).
Where “and” joins values, the source holds several entries; their conditions need not be identical. Equal entries are not always repeated. About 2,000 (36%) of roughly 5,500 compounds were called active. Another 18% or so got no clear call; they are omitted. Cut-off read from the data, not from the text of the source: active = normalized growth mostly below about 0.91 (no sharp cut-off); inconclusive = no clear call, values can overlap the other calls; inactive = mostly above about 0.92. The list shows a part of the results.

Test: chemical genetic growth profiling, strain panel (AID 1159580);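 note: tested at 20 µM; growth read once vehicle control cultures reached saturation at 30 °C; 1 = growth at the plate median or of vehicle wells; lower values mean less growth of the strain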
Conditions: growth OD
[1] = S. cerevisiae deletion strains, locus YAL013W, strain DEP1, hits give low values
[2] = S. cerevisiae deletion strains, locus YBR229C, strain ROT2, hits give low values
[3] = S. cerevisiae deletion strains, locus YDL101C, strain DUN1, hits give low values
[4] = S. cerevisiae deletion strains, locus YDL134C, strain PPH21, hits give low values
[5] = S. cerevisiae deletion strains, locus YDR150W, strain NUM1, hits give low values
[6] = S. cerevisiae deletion strains, locus YEL061C, strain CIN8, hits give low values
[7] = S. cerevisiae deletion strains, locus YGR078C, strain PAC10, hits give low values
[8] = S. cerevisiae deletion strains, locus YGR229C, strain SMI1, hits give low values
[9] = S. cerevisiae deletion strains, locus YHR030C, strain SLT2, hits give low values
[10] = S. cerevisiae deletion strains, locus YJR043C, strain POL32, hits give low values
[11] = S. cerevisiae deletion strains, locus YJR075W, strain HOC1, hits give low values
[12] = S. cerevisiae deletion strains, locus YKL190W, strain CNB1, hits give low values
[13] = S. cerevisiae deletion strains, locus YLR039C, strain RIC1, hits give low values
[14] = S. cerevisiae deletion strains, locus YLR262C, strain YPT6, hits give low values
[15] = S. cerevisiae deletion strains, locus YMR263W, strain SAP30, hits give low values
[16] = S. cerevisiae deletion strains, locus YMR307W, strain GAS1, hits give low values
[17] = S. cerevisiae deletion strains, locus YNL128W, strain TEP1, hits give low values
[18] = S. cerevisiae deletion strains, locus YNL153C, strain GIM3, hits give low values
[19] = S. cerevisiae deletion strains, locus YNL322C, strain KRE1, hits give low values
[20] = S. cerevisiae deletion strains, locus YOL006C, strain TOP1, hits give low values
[21] = S. cerevisiae deletion strains, locus YPL055C, strain LGE1, hits give low values
[22] = S. cerevisiae deletion strains, locus YPL241C, strain CIN2, hits give low values

Measured: normalized growth

CC(=O)N[C@@H]1[C@@H](C(O)[C@H](O)CO)O[C@](O)(C(=O)O)C[C@@H]1O (stereo partly drawn)
inactive: [1] 1.01 | S. cerevisiae deletion strains, locus YBR021W, strain FUR4, hits give low values 1.02 | [2] 1 | S. cerevisiae deletion strains, locus YCL029C, strain bik1, hits give low values 0.997 | S. cerevisiae deletion strains, locus YDL035C, strain GPR1, hits give low values 1.01 | S. cerevisiae deletion strains, locus YDL074C, strain BRE1, hits give low values 1.04 | [3] 1.03 | [4] 1 | S. cerevisiae deletion strains, locus YDL185W, strain tfp1, hits give low values 1.02 | S. cerevisiae deletion strains, locus YDL192W, strain arf1, hits give low values 0.999 | S. cerevisiae deletion strains, locus YDR101C, strain arx1, hits give low values 1 | [5] 1 | S. cerevisiae deletion strains, locus YDR162C, strain NBP2, hits give low values 1.02 | S. cerevisiae deletion strains, locus YDR318W, strain mcm21, hits give low values 1.01 | S. cerevisiae deletion strains, locus YDR388W, hits give low values 1.01 | S. cerevisiae deletion strains, locus YDR502C, strain sam2, hits give low values 0.998 | [6] 1 | S. cerevisiae deletion strains, locus YER110C, hits give low values 1 | S. cerevisiae deletion strains, locus YER155C, strain BEM2, hits give low values 1 | S. cerevisiae deletion strains, locus YER167W, strain BCK2, hits give low values 1 | S. cerevisiae deletion strains, locus YGL078C, strain dbp3, hits give low values 0.982 | S. cerevisiae deletion strains, locus YGL086W, strain mad1, hits give low values 1 | S. cerevisiae deletion strains, locus YGL248W, strain PDE1, hits give low values 1.01 | [7] 1.03 | S. cerevisiae deletion strains, locus YGR135W, strain pre9, hits give low values 1.01 | [8] 1.02 | S. cerevisiae deletion strains, locus YGR252W, strain gcn5, hits give low values 0.958 | [9] 0.998 and 1.01 | S. cerevisiae deletion strains, locus YHR079C, strain IRE1 (second series), hits give low values 1.01 | S. cerevisiae deletion strains, locus YHR079C, strain IRE1, hits give low values 1 | S. cerevisiae deletion strains, locus YHR094C, strain hxt1, hits give low values 1.01 | S. cerevisiae deletion strains, locus YHR129C, strain ARP1, hits give low values 1.02 | S. cerevisiae deletion strains, locus YHR200W, strain rpn10, hits give low values 1.01 | S. cerevisiae deletion strains, locus YIL066C, strain RNR3, hits give low values 1.02 | S. cerevisiae deletion strains, locus YIL073C, strain SPO22, hits give low values 1.02 | S. cerevisiae deletion strains, locus YIL125W, strain kgd1, hits give low values 0.993 | S. cerevisiae deletion strains, locus YIR030C, strain dcg1, hits give low values 0.999 | S. cerevisiae deletion strains, locus YJL095W, strain BCK1, hits give low values 1.06 and 0.995 | S. cerevisiae deletion strains, locus YJL134W, strain LCB3, hits give low values 1.01 | S. cerevisiae deletion strains, locus YJL168C, strain set2, hits give low values 1.01 | S. cerevisiae deletion strains, locus YJL187C, strain SWE1 (second series), hits give low values 1.04 | [10] 1.04 | S. cerevisiae deletion strains, locus YJR066W, strain TOR1, hits give low values 0.916 | [11] 1.02 | S. cerevisiae deletion strains, locus YKL009W, strain mrt4, hits give low values 1.02 | S. cerevisiae deletion strains, locus YKL068W, hits give low values 0.998 | S. cerevisiae deletion strains, locus YKL085W, strain MDH1 (second series), hits give low values 1 | S. cerevisiae deletion strains, locus YKL085W, strain MDH1, hits give low values 1 | [12] 1.01 | S. cerevisiae deletion strains, locus YKR001C, strain vps1, hits give low values 1.01 | [13] 1.02 | S. cerevisiae deletion strains, locus YLR058C, strain SHM2, hits give low values 1.01 | S. cerevisiae deletion strains, locus YLR102C, strain apc9, hits give low values 1.01 | S. cerevisiae deletion strains, locus YLR113W, strain HOG1, hits give low values 1.05 | [14] 1.03 | S. cerevisiae deletion strains, locus YLR268W, strain sec22, hits give low values 1.07 | S. cerevisiae deletion strains, locus YLR330W, strain CHS5, hits give low values 1 | S. cerevisiae deletion strains, locus YLR342W, strain FKS1 (second series), hits give low values 1.02 | S. cerevisiae deletion strains, locus YLR371W, strain rom2, hits give low values 1.01 | S. cerevisiae deletion strains, locus YLR418C, strain cdc73, hits give low values 1.01 | S. cerevisiae deletion strains, locus YML016C, strain PPZ1, hits give low values 1.01 | S. cerevisiae deletion strains, locus YML032C, strain rad52, hits give low values 1.05 | S. cerevisiae deletion strains, locus YML124C, strain tub3, hits give low values 0.997 | S. cerevisiae deletion strains, locus YMR078C, strain ctf18, hits give low values 1.01 | S. cerevisiae deletion strains, locus YMR223W, strain ubp8, hits give low values 0.975 | [15] 1.02 | [16] 1.01 | S. cerevisiae deletion strains, locus YNL067W, strain RPL9B, hits give low values 1.05 | [17] 1.03 | [18] 1.04 | S. cerevisiae deletion strains, locus YNL183C, strain NPR1, hits give low values 0.913 | S. cerevisiae deletion strains, locus YNL233W, strain BNI4, hits give low values 1.03 | S. cerevisiae deletion strains, locus YNL250W, strain rad50, hits give low values 0.999 | S. cerevisiae deletion strains, locus YNL271C, strain bni1, hits give low values 1.01 | S. cerevisiae deletion strains, locus YNL298W, strain CLA4, hits give low values 0.994 | S. cerevisiae deletion strains, locus YNL307C, strain MCK1, hits give low values 1 | [19] 1 | S. cerevisiae deletion strains, locus YNR052C, strain pop2, hits give low values 1.01 | [20] 1.15 | S. cerevisiae deletion strains, locus YOL012C, strain htz1 1.02 | S. cerevisiae deletion strains, locus YOL147C, strain pex11, hits give low values 1 | S. cerevisiae deletion strains, locus YOR061W, strain CKA2, hits give low values 1.01 | S. cerevisiae deletion strains, locus YOR069W, strain VPS5, hits give low values 1.01 | S. cerevisiae deletion strains, locus YOR136W, strain idh2, hits give low values 0.986 | S. cerevisiae deletion strains, locus YOR144C, strain elg1, hits give low values 0.994 | S. cerevisiae deletion strains, locus YOR184W, strain ser1, hits give low values 0.994 | S. cerevisiae deletion strains, locus YOR231W, strain MKK1, hits give low values 0.996 | S. cerevisiae deletion strains, locus YOR316C, strain cot1, hits give low values 1.01 | [21] 1.02 | [22] 1.01 | S. cerevisiae deletion strains, locus YPL256C, strain CLN2, hits give low values 0.99 | S. cerevisiae deletion strains, locus YPR119W, strain clb2, hits give low values 1 | S. cerevisiae deletion strains, locus YPR141C, strain kar3, hits give low values 0.999 | S. cerevisiae deletion strains, locus YPR163C, strain tif3, hits give low values 1.01 | S. cerevisiae deletion strains, locus YPR167C, strain met16, hits give low values 1 | S. cerevisiae deletion strains, strain wtn01, hits give low values 1.01 | S. cerevisiae strains, strain wild type, hits give low values 1.01

Cc1ccc(Cl)cc1NC(=S)NCCO
inactive: [1] 1.01 | [2] 1.01 | [3] 1.01 | [4] 0.996 | [5] 1 | [6] 1.02 | [7] 1.02 | [8] 0.999 | [9] 1.02 | S. cerevisiae deletion strains, locus YHR087W, strain rtc3, hits give low values 1.01 | S. cerevisiae deletion strains, locus YJL187C, strain SWE1, hits give low values 1.01 | [10] 0.993 | [11] 0.992 | [12] 1 | [13] 1.02 | S. cerevisiae deletion strains, locus YLR058C, strain SHM2 (second series), hits give low values 1.01 | S. cerevisiae deletion strains, locus YLR085C, strain ARP6, hits give low values 1 | [14] 1.01 | S. cerevisiae deletion strains, locus YML094W, strain GIM5, hits give low values 1.05 | S. cerevisiae deletion strains, locus YMR219W, strain ESC1, hits give low values 1 | [15] 0.989 | [16] 0.95 | [17] 1.02 | [18] 1.01 | S. cerevisiae deletion strains, locus YNL298W, strain CLA4 (second series), hits give low values 1.03 | [19] 1 | S. cerevisiae deletion strains, locus YNR030W, strain Alg12, hits give low values 0.96 | [20] 1.03 | [21] 1.02 | [22] 1 | S. cerevisiae deletion strains, locus YPR135W, strain CTF4, hits give low values 1.11
